Source: PubChem BioAssay
pPAFAH FP inh – inhibitors of human plasma PAF acetylhydrolase (pPAFAH) | Q13093 | recombinant pPAFAH, FP-rhodamine probe fluorescence polarization | inhibition, % at 3.39 µM | 330,000 compounds, 1.5% hits | AID 463082;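 active means inhibition above the mean inhibition across the screen plus 3 SD, cut at about 25% in these data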;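 further: inhibitors block binding of the rhodamine activity-based probe so polarization drops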
PP5 inh – blocks human protein phosphatase 5 activity | 320,000 compounds, 0.18% hits | P53041 | inhibition, % at 6.7 µM | AID 1987 | purified PP5c, OMFP substrate fluorescence;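 active means inhibition above the campaign's mean inhibition across all tested compounds plus 3 SD, cut at about 9.5% in these data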
PAFAH1B3 FP inh – blocks human PAF acetylhydrolase 1B catalytic subunit 3. Q15102. recombinant PAFAH1B3, FP-rhodamine probe, fluorescence polarization. inhibition, % at 3.39 µM. 340,000 compounds, 0.28% hits. AID 492972;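 active means inhibition above the screen-wide average of all tested compounds plus 3 SD, cut at about 25% in these data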
Target sequence (Q15102 whole entry, looked up): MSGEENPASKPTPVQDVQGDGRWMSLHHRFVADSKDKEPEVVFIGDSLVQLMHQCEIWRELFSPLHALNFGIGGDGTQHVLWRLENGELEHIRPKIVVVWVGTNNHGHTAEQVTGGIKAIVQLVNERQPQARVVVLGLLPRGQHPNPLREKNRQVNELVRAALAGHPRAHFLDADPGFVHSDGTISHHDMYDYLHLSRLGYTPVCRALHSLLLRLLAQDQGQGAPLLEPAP
PP1 inh – counter-screen for PP5 inhibitors: inhibitors of human PP1-alpha; AID 2235; 320,000 compounds, 0.9% hits; purified PP1alpha, OMFP fluorescence; inhibition, % at 6.7 µM; P62136;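 active means inhibition above the mean inhibition of all tested compounds plus 3 SD, computed separately for each screening campaign, cut at about 15% in these data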
PAFAH1B2 inh – PAFAH1B2 (human) inhibition; 340,000 compounds, 1.2% hits; AID 492953; recombinant PAFAH1B2, FP-rhodamine activity probe, fluorescence polarization; P68402; inhibition, % at 3.39 µM;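 active means inhibition above the mean of all tested compounds plus 3 SD, cut at about 24% in these data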
Target sequence (P68402 whole entry, looked up): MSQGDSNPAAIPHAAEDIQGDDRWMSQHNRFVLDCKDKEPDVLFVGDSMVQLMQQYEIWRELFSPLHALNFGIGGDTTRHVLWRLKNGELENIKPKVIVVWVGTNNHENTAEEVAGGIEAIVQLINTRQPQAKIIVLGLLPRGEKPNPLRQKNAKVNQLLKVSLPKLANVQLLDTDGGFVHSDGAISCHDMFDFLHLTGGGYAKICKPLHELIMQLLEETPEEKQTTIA
PAFAH2 inh – inhibitors of human PAFAH2 | Q99487 | AID 492956 | inhibition, % at 3.39 µM | 340,000 compounds, 0.99% hits | recombinant PAFAH2, FP-rhodamine activity probe, fluorescence polarization;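 active means inhibition above the mean over all tested compounds plus 3 SD, cut at about 30% in these data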;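 further: inhibitors block probe labeling of enzyme so polarization drops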
Hits are given with their value; - = inactive; . = no result shown. In the library only some 3.4% were active in any assay of this set; here they are far more common.

SMILES	pPAFAH FP inh	PP5 inh	PAFAH1B3 FP inh	PP1 inh	PAFAH1B2 inh	PAFAH2 inh
Cc1ccc2c(c1)=NC(=O)/C(=C/c1c(O)[nH]c(=O)[nH]c1=O)C=2	-	-	-	-	33	-
CCCCCn1c(=O)c(C(=O)NC(C)c2ccccc2)c(O)c2ccccc21 (stereo unspecified)	-	-	-	-	-	-
CC(C)NC(=O)Cn1cc(C(=O)c2ccccc2F)c2ccccc21	-	-	-	-	-	-
Cc1ccc(CN2C(=O)CN=C(c3ccccc3)c3ccccc32)cc1	-	-	-	-	28	-
CC1(O)CCN2C(=O)CCc3cccc1c32 (stereo unspecified)	-	-	-	-	-	-
COC(=O)C(O)(c1ccc(NC(=S)NC(=O)c2ccccc2)cc1)C(F)(F)F (stereo unspecified)	34	-	-	-	-	-
CN(C)CC(C(=O)Cc1ccccc1)c1ccccc1 (stereo unspecified)	.	.	-	.	-	-
Cc1c2cnn(CC(=O)N3CCC4(CC3)OCCO4)c(=O)c2c(C)n1Cc1ccccc1	-	-	-	-	-	-
CCC1CN1P(=O)(c1ccccc1)N1CC1CC (stereo unspecified)	.	.	-	.	-	-
CC1c2ccccc2-n2nncc2CN1C (stereo unspecified)	.	.	-	.	-	-
CC1CCN(S(=O)(=O)c2ccc(NN=C(C#N)C#N)cc2)CC1	-	-	.	-	.	.
O=C(N/N=C/c1c(O)n(Cc2ccc(F)cc2)c(=O)[nH]c1=O)c1ccccc1	-	-	-	-	35	-
C/C(=N\NC(=O)c1ccccc1O)c1c(O)n(C2CCCCC2)c(=O)[nH]c1=O	26	-	-	-	-	-
O=C(COC(=O)Cc1ccccc1)NCCNC(=O)COC(=O)Cc1ccccc1	-	-	-	-	-	-
COC(=O)C1=C(c2cccc(C#N)c2)C[C@@H]2CC[C@H]1N2C(=O)N1CCC(C)CC1	-	-	-	-	-	-
O=C1NC(=O)N(Cc2ccccc2)C(=O)/C1=C\C=C\c1ccco1	-	-	-	-	-	-
O=[N+]([O-])c1ccc(OP(=O)(O)Oc2ccc([N+](=O)[O-])cc2)cc1	.	.	-	.	-	-
O=C(Nc1ccc(Cl)cc1C(=O)c1ccccc1)c1ccccc1	29	-	-	-	-	-
CS(=O)(=O)N1Cc2ccccc2-n2nncc2C1	.	.	-	.	-	-
Cc1ccccc1CCNCc1cc2cccc(C)c2[nH]c1=O	-	-	-	-	-	-
COc1ccc2c(c1)C1(C(=O)O)CC=CCC1(C(=O)O)C2 (stereo unspecified)	.	.	-	.	-	-
COc1ccc(C2=CC(c3ccc4c(c3)OCO4)c3c(c4ccccc4oc3=O)O2)cc1OC (stereo unspecified)	.	.	-	.	-	-
CN1C[C@H](CNC(=O)OCc2ccccc2)C[C@@H]2c3cccc4c3c(cn4C)C[C@H]21	27	-	-	-	-	-
C/C(=N\NC(=O)c1ccccc1O)c1c(O)n(Cc2ccccc2)c(=O)[nH]c1=O	25	-	-	-	28	-
Cc1ccc(N2C(=O)/C(=C/c3ccc(CN(CCC#N)S(C)(=O)=O)o3)C(=O)NC2=S)cc1C	32	-	.	-	.	.
SMILES	pPAFAH FP inh	PP5 inh	PAFAH1B3 FP inh	PP1 inh	PAFAH1B2 inh	PAFAH2 inh
Cc1ccc(OCCn2cccc2/C=C2/C(=O)NC(=O)N(Cc3ccco3)C2=O)cc1	-	-	-	-	25	-
Cn1cccc1/C=C1\C(=O)NC(=O)N(Cc2ccco2)C1=O	.	.	-	.	-	-
O=C1NC(=O)N(Cc2ccco2)C(=O)/C1=C/C=C/c1ccco1	33	-	-	-	-	33
O=C1CCCN1C(=O)c1cncc(Br)c1	-	-	-	-	26	-
Oc1c(Br)c(Br)c(Br)c(Br)c1Br	32	-	-	-	41	-
N#CC(C#N)=NNc1ccc(S(N)(=O)=O)cc1	30	-	32	-	-	-
O=C(Cn1ncc2c3ccccc3n(Cc3ccc(F)cc3)c2c1=O)N1CCC2(CC1)OCCO2	32	-	-	-	-	-
CC(=O)OC1CCC2(C)C(CCC3C4CC(N5CC5)C(C(C)=O)C4(C)CC(=O)C32)C1 (stereo unspecified)	.	.	-	.	-	-
Cc1cc(/C=C2\C(=O)NC(=O)N(Cc3ccccc3)C2=O)c(C)n1-c1ccc(Cl)c(C(=O)O)c1	28	-	-	-	-	43
